CYP2C9 inh: blockers of cytochrome P450 2C9 activity – biochemical, luminescence, ADME assay, primary screen; P11712; CYP2C9 Supersomes, luciferin-H conversion; inhibition, % at 5 µM; actives 20% (n = 96,000); AID 777, 2007;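 active = blocking of liver enzyme CYP2C9 beyond about 50% at 5 µM, limit read from the data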
Target sequence (P11712 whole entry, looked up): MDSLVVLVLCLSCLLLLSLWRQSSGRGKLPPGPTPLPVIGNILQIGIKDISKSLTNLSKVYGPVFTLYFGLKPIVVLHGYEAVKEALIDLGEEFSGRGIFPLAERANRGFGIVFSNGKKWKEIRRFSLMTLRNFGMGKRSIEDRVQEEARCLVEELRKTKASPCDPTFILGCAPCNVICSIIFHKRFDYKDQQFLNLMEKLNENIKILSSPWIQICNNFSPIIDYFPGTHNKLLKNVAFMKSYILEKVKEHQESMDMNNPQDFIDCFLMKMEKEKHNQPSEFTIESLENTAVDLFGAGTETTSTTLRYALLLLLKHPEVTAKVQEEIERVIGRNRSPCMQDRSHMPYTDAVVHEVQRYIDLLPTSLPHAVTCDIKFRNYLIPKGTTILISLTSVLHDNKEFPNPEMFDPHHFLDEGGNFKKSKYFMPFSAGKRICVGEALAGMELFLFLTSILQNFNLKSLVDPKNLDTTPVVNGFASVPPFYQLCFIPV
DAT uptake mod: changed hDAT dopamine uptake under cocaine IC80, either direction, primary screen, cocaine antagonist project, cell-based, LLC-PK1 hDAT, [14C]-dopamine uptake, MLSMR | LLC-PK1 hDAT cells, [14C]-dopamine uptake with cocaine IC80; actives deviate in either direction | B-score at 10 µM | actives 1.3% (n = 110,000);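 active = Z score or B-score, a plate-position-corrected score, falls beyond the plate's 99.7% confidence bounds, in either direction; inactive = both scores lie inside the 99.7% bounds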;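 note: scored against the spread of the other compound wells on the same plate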
D1 allo mod: D1 CRE-luciferase signal change, two-sided – cell-based, HEK293 D1, dopamine EC30, D1 allosteric modulator project, primary screen; B-score at 10 µM; D(1A) dopamine receptor (Homo sapiens), P21728; actives 5.9% (n = 58,000); dopamine EC30 potentiation; actives deviate in either direction; AID 641, 2007;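 active = luminescence count or its row- and column-corrected plate score outside the 99.7% band of the plate's sample wells, on either side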
CYP2C19 activ: human CYP2C19 activators, primary screen, biochemical, luminescence. activation factor at 5 µM. 96,000 tested, under 10 active. recombinant CYP2C19, luciferin-H EGE luminescence; active compounds read high; 0 = fully inhibited enzyme, 1 = untreated enzyme;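 active = activation factor of at least 2 at 5 µM in the primary screen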;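 note: 0 = wells with 2.5 mM tranylcypromine and 1 = vehicle-only wells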
CYP2C19 inh: blockers of cytochrome P450 2C19 activity – biochemical, luminescence, ADME assay, primary screen; actives 21% (n = 96,000); inhibition, % at 5 µM; AID 778, 2007; CYP2C19 Supersomes, luciferin-H EGE luminescence, 30 min;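 active = CYP2C19 inhibition above a set limit at 5 µM in the primary screen, cut at about 50% in these data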;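 note: plate controls were negative control wells for no effect and 2.5 mM tranylcypromine positive control for full effect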
CYP2C9 act: human CYP2C9 activators, primary screen, biochemical, luminescence; Cytochrome P450 2C9 (Homo sapiens), P11712; recombinant CYP2C9, luciferin-H conversion; active compounds read high; factor 1 = untreated enzyme, 0 = blocked; activation factor at 5 µM; actives 1.4% (n = 96,000);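 active = activation factor of 2 or more for CYP2C9 at a 5 µM dose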;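 note: 0 = sulfaphenazole-blocked wells and 1 = vehicle-only wells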
D1 PAM confirm: D1 receptor positive allosteric modulators, retest, confirmation, cell-based, HEK293 D1, CRE-luciferase, duplicate. shares compounds with D1 allo mod. dopamine EC30 potentiation; active compounds read high. luminescence at 10 µM. actives 88% (n = 2,200). AID 642, 2007;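 active = luminescence in either of two replicates above the same-plate mean plus 3 SD of the low-dose dopamine control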
D1 ag no DA: D1 receptor agonism without dopamine, confirmation, mechanism study for D1 allosteric modulator project, cell-based, HEK293 D1, CRE-luciferase, secondary assay 1 | shares compounds with D1 allo mod | luminescence, no dopamine; active compounds read high | luminescence at 10 µM | actives 0.8% (n = 1,900); in the data active = luminescence above about 3900
Isoprot counter: alters isoproterenol CRE-luciferase response in HEK293 cells; calls only at 10 µM; AID 647; shares compounds with D1 allo mod; HEK293 D1 CRE-luciferase, isoproterenol EC30 counter-screen; actives 63% (n = 2,200);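 active = luminescence in either replicate above plate mean of wells with a partly effective reference agonist dose plus 3 SD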;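 note: isoproterenol raises cAMP through native beta-adrenoceptor Gs so signal bypasses D1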
Starred values were filed as active, the others as inactive. Most compounds without a hit are left out; they make up all but 28% or so of the library.

How did CC(=O)Nc1nc2n(n1)C(c1ccccc1)C=C(c1ccccc1)N2 (stereo unspecified) do in these assays?
CYP2C9 inh: -0.3; DAT uptake mod: 0.979; D1 allo mod: 3.42*; CYP2C19 activ: 0.9; CYP2C19 inh: 8.3; CYP2C9 act: 1; D1 PAM confirm: 6792*; D1 ag no DA: 1432; Isoprot counter: inactive

What do the screens show for `O=C(CCSc1nnc2scc(-c3ccccc3)n12)NCc1ccc2c(c1)OCO2`?
CYP2C9 inh: 46.3; DAT uptake mod: 0.578; D1 allo mod: 7.33*; CYP2C19 activ: 0.6; CYP2C19 inh: 38.3; CYP2C9 act: 0.5; D1 PAM confirm: 11856*; D1 ag no DA: 1504; Isoprot counter: active

What do the screens show for `CC(C)c1ccc(NC(=O)C(c2ccccc2)N2CCN(C=O)CC2)cc1` (stereo unspecified)?
CYP2C9 inh: -9.8; DAT uptake mod: 1.67; D1 allo mod: 0.218; CYP2C19 activ: 1.1; CYP2C19 inh: -12.8; CYP2C9 act: 1.1

Results for CSc1nc(NCC(C)C)nc(N2CCOCC2)n1 ?
CYP2C9 inh: 4.1; DAT uptake mod: 0.0972; D1 allo mod: 8.76*; CYP2C19 activ: 0.5; CYP2C19 inh: 49.3; CYP2C9 act: 1; D1 PAM confirm: 26752*; D1 ag no DA: 1652; Isoprot counter: active

Results for Cn1c(=O)c(=O)n(C)c2cc(S(=O)(=O)N3CCN(c4cccc(C(F)(F)F)c4)CC3)ccc21 ?
CYP2C9 inh: -8.8; DAT uptake mod: -0.00249; D1 allo mod: 0.181; CYP2C19 activ: 1.1; CYP2C19 inh: -11.1; CYP2C9 act: 1.1

How did Cc1cccc(-c2cc3nc4c(c(N5CCCC(O)C5)n3n2)CCC4)c1 (stereo unspecified) do in these assays?
CYP2C9 inh: 97.5*; DAT uptake mod: 3.4*; D1 allo mod: 8.44*; CYP2C19 activ: 0.1; CYP2C19 inh: 87.3*; CYP2C9 act: 0; D1 PAM confirm: 18448*; D1 ag no DA: 1604; Isoprot counter: active

What do the screens show for `O=C(CSc1nnc(-c2ccccn2)n1Cc1ccccc1)NC1CCCC1`?
CYP2C9 inh: 33.4; DAT uptake mod: 1.17; D1 allo mod: -0.0993; CYP2C19 activ: 0.6; CYP2C19 inh: 38.5; CYP2C9 act: 0.7

What do the screens show for `O=C(CSc1nc2ccccc2[nH]1)Nc1cc(C(F)(F)F)ccc1N1CCOCC1`?
CYP2C9 inh: 99.2*; DAT uptake mod: 0.063; D1 allo mod: 4.04*; CYP2C19 activ: 0; CYP2C19 inh: 99.1*; CYP2C9 act: 0; D1 PAM confirm: 7804*; Isoprot counter: inactive

Results for O=C(OCn1nnc2ccccc2c1=O)C1CCN(S(=O)(=O)c2cccs2)CC1 ?
DAT uptake mod: -1.64; D1 allo mod: 4*; D1 PAM confirm: 11392*; D1 ag no DA: 1780; Isoprot counter: inactive

Results for Cc1cc(=O)oc2c1ccc1oc(/C(=N/O)c3ccccc3)c(C)c12 ?
CYP2C9 inh: 60.3*; DAT uptake mod: 0.105; D1 allo mod: 5.19*; CYP2C19 activ: 0.9; CYP2C19 inh: 6.2; CYP2C9 act: 0.4; D1 PAM confirm: 7656*; D1 ag no DA: 1496; Isoprot counter: active

Results for CCOc1ccc(Cc2nnc(N)s2)cc1OCC ?
CYP2C9 inh: -5.3; DAT uptake mod: -0.722; D1 allo mod: 10.5*; CYP2C19 activ: 0.8; CYP2C19 inh: 16.5; CYP2C9 act: 1.1; D1 PAM confirm: 18204*; D1 ag no DA: 1736; Isoprot counter: active

What do the screens show for `CCCC(=O)Nc1c2c(nn1-c1ccc(OC)cc1)CS(=O)C2` (stereo unspecified)?
DAT uptake mod: -1.24; D1 allo mod: 3.2*; D1 PAM confirm: 5968; D1 ag no DA: 1700; Isoprot counter: inactive

What do the screens show for `COc1ccc(NC(=O)C2CCN(S(=O)(=O)c3ccc(OC)c(OC)c3)CC2)cc1`?
CYP2C9 inh: 19.1; DAT uptake mod: 0.0239; CYP2C19 activ: 0.7; CYP2C19 inh: 31.5; CYP2C9 act: 0.8

How did CC(=O)Cn1cnc2sc(-c3ccccc3)cc2c1=O do in these assays?
CYP2C9 inh: 28.9; DAT uptake mod: -0.638; CYP2C19 activ: 0.7; CYP2C19 inh: 30.6; CYP2C9 act: 0.7

Results for CCC(c1nnnn1Cc1ccco1)N1CCC(C(N)=O)CC1 (stereo unspecified) ?
CYP2C9 inh: -5.4; DAT uptake mod: -0.581; D1 allo mod: -0.277; CYP2C19 activ: 1; CYP2C19 inh: 2.1; CYP2C9 act: 1.1

How did CCC1(CC)Cc2ccccc2-c2nc(CN3CCOCC3)[nH]c(=O)c21 do in these assays?
CYP2C9 inh: -3.1; DAT uptake mod: 0.176; D1 allo mod: 18.3*; CYP2C19 activ: 0.9; CYP2C19 inh: 11.8; CYP2C9 act: 1; D1 PAM confirm: 22860*; D1 ag no DA: 1804; Isoprot counter: active

How did COc1cccc(NC(=O)CN(c2cccc(F)c2)S(C)(=O)=O)c1 do in these assays?
CYP2C9 inh: 29.9; DAT uptake mod: -0.609; D1 allo mod: 0.298; CYP2C19 activ: 0.7; CYP2C19 inh: 26.3; CYP2C9 act: 0.7

What do the screens show for `CCOc1ccc(C(=O)CN2CCN(S(=O)(=O)c3ccc(Br)cc3)CC2)cc1`?
CYP2C9 inh: 8.2; DAT uptake mod: -0.252; CYP2C19 activ: 0.6; CYP2C19 inh: 36.5; CYP2C9 act: 0.9

What do the screens show for `CN(C)CCNC(=O)C(C(=O)c1ccc(F)cc1)n1ccccc1=O` (stereo unspecified)?
CYP2C9 inh: 7.7; DAT uptake mod: 1.1; D1 allo mod: 0.0445; CYP2C19 activ: 0.9; CYP2C19 inh: 11.1; CYP2C9 act: 0.9

How did CCCN1Cc2cccc(C(=O)NC3CCCC3)c2C1=O do in these assays?
CYP2C9 inh: 36.6; DAT uptake mod: 0.878; D1 allo mod: 12.2*; CYP2C19 activ: 0.8; CYP2C19 inh: 16.3; CYP2C9 act: 0.6; D1 PAM confirm: 16648*; D1 ag no DA: 1612; Isoprot counter: active

High-throughput results deposited in PubChem by several laboratories.
